Bioassay records from PubChem BioAssay.
HP1b chromo inh: HP1-beta chromodomain-methylated histone interaction inhibition; AlphaScreen HP1-beta / biotin-H3K9me3 peptide binding; 0.56% of 390,000 active; Potency, µM (series often up to 114 µM), for inactives: at the top dose activity change, negative = inhibition, hits mostly inhibitors; P83916; AID 540317; also: potency is read from the fitted curve at half-maximal effect; nearly all actives have a fitted effect of over 70% in size
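Compound inhibition of the preformed complex between 50 nM HP1-beta and 50 nM biotinylated H3K9me3 peptide was read by AlphaScreen. Buffer was PBS pH 7.4 with 0.01% Tween-20. Incubations ran 30 min at room temperature, with 10 ug/mL donor/acceptor beads.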
BAZ2B block: BAZ2B (human) inhibition; AID 504333; Q9UIF8; Potency, µM (top dose mostly 114 µM), without a hit: at the top dose activity change, negative = inhibition, actives largely listed as inhibitors; 4.4% of 360,000 active; AlphaScreen BAZ2B-H3K14Ac peptide displacement; also: potency is read from the fitted curve at half-maximal effect; % is scaled to controls: 0 for no effect and ±100 for the full control effect; nearly all actives have a fitted effect of over 60% in size
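Inhibition is scored as reduced AlphaScreen emission. The BAZ2B/b-H3(5-23)K14Ac complex (50 nM each) in PBS pH 7.4, 0.01% Tween-20 meets compound (up to 110 uM) for 30 min at RT before bead addition.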
L3MBTL1 block: inhibitors of human L3MBTL1 | 0.66% of 230,000 active | Potency, µM (doses to about 57.1 µM), without a hit: top-dose activity, negative = inhibition, usual class: inhibitors | AlphaScreen L3MBTL1–H3K9me1 peptide binding; also: potency is read from the fitted curve at half-maximal effect; % is scaled to controls: 0 for no effect and ±100 for the full control effect; nearly all actives have a fitted effect of over 60% in size
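L3MBTL1 50 nM + b-AHA-H3(1-15)K9me1 75 nM, 30 min RT; compound added, 30 min RT; streptavidin donor/Ni-chelate acceptor beads 10 ug/mL each final, 30 min RT dark; AlphaScreen read.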
G9a inh: inhibitors of human histone lysine methyltransferase G9a | Q96KQ7 | G9a H3K9 monomethylation, AlphaScreen, 2 h | Potency, µM (top dose mostly 102 µM), for inactives: at the highest dose activity, negative = inhibition, actives largely listed as inhibitors | 8.8% of 350,000 active | AID 504332; also: potency is read from the fitted curve at half-maximal effect; % is scaled to controls: 0 for no effect and ±100 for the full control effect; nearly all actives have a fitted effect of over 75% in size
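AlphaScreen read-out: biotin-H3K9 peptide (500 nM) methylation by 20 nM enzyme with 20 uM SAM, 2 h at room temperature after 15 min compound preincubation; anti-monomethyl H3K9 antibody plus donor/acceptor beads, 10 min dark.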
JMJD2A Tudor inh: inhibitors of human JMJD2A Tudor domain | O75164 | AlphaScreen JMJD2A-Tudor / H3K4me3 peptide binding | Potency, µM (top dose mostly 114 µM), for the others: at the highest dose activity change, negative = inhibition, hits mostly inhibitors | 4.4% of 390,000 active | AID 504339; also: potency is read from the fitted curve at half-maximal effect; % is scaled to controls: 0 for no effect and ±100 for the full control effect; nearly all actives have a fitted effect of over 50% in size
PI5P4K alpha inh: PI5P4K alpha (human) kinase inhibition; P48426; PI5P4Kalpha enzyme, ADP-Glo luminescence, 60 min; active compounds read low; max response, %; 1.2% of 330,000 active; AID 652105; active = max response of -50% or lower; inconclusive = between -30% and -50%; inactive = -30% or higher; also: value at the top dose of about 77 µM; % is scaled to controls: 0 for no effect and ±100 for the full control effect
Target sequence (P48426 whole entry, looked up): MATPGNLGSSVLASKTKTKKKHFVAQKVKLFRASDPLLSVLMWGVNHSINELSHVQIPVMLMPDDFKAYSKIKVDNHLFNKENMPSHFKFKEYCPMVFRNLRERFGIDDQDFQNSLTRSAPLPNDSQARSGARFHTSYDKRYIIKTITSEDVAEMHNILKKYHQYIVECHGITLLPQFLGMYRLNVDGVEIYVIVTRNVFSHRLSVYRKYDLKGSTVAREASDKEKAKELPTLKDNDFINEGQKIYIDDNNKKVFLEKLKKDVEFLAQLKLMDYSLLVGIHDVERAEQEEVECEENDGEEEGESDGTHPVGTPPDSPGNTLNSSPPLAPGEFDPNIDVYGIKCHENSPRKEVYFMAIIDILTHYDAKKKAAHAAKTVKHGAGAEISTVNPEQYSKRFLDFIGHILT
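Compounds were pin-transferred onto PI5P4Kalpha and substrate in HEPES pH 7.4 buffer with EGTA, CHAPS and 5% DMSO. ATP (5 microM final) started the reaction, which ran 60 minutes at room temperature before ADP-Glo detection.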
An asterisk follows results filed as active; [ ] = another dose, or the depositor's remark. In the library only some 11% were active in any assay of this set; here they are far more common. Unless noted, calls follow the shape of the dose curve; as a rule, active = well fitted inhibition curve with a large enough effect; inconclusive = small, poorly fitted or top-dose-only effect; inactive = no such curve, though single readings can be large or run the other way.

How did O=c1cc(O)n(-c2ccccc2)c(=S)[nH]1 do in these assays?
HP1b chromo inh: -5%; BAZ2B block: 1%; L3MBTL1 block: 9%; G9a inh: 18µM*; JMJD2A Tudor inh: -20%[11.4 µM]; PI5P4K alpha inh: inconclusive

How did O=Cc1cc(N=Nc2cccc(C(=O)O)c2)ccc1O do in these assays?
HP1b chromo inh: 9%; BAZ2B block: inconclusive; L3MBTL1 block: inconclusive; G9a inh: inconclusive; JMJD2A Tudor inh: -13%; PI5P4K alpha inh: -79*

How did Cc1[nH]c2ccccc2c1/C=C/c1nc2ccccc2c(=O)[nH]1 do in these assays?
HP1b chromo inh: 16%; BAZ2B block: -32%; G9a inh: -112%; JMJD2A Tudor inh: -3%; PI5P4K alpha inh: -63*

How did COc1cc2ccnc(Cc3cccc(OC)c3OC)c2cc1OC do in these assays?
HP1b chromo inh: 14%; BAZ2B block: -13%; L3MBTL1 block: -8%; G9a inh: 1%; JMJD2A Tudor inh: 79µM*; PI5P4K alpha inh: 7

What do the screens show for `Cc1ccc(Cn2c(CN3CCC(C(=O)NCCc4ccccc4)CC3)cc3ccccc32)cc1`?
HP1b chromo inh: inconclusive; BAZ2B block: 18µM*; G9a inh: 8.9µM*; JMJD2A Tudor inh: 40µM*

Results for C=CCc1cccc(OC)c1OCCOCCNCCO ?
HP1b chromo inh: -28%; BAZ2B block: 56µM*; G9a inh: 11µM*; JMJD2A Tudor inh: 5.6µM*; PI5P4K alpha inh: 3

What do the screens show for `CN(C)c1ccc(-c2cccc(C3CC=CC4C3C(=O)N(Cc3ccccc3)C4c3ccc(C(F)(F)F)cc3)c2)cc1` (stereo not given)?
HP1b chromo inh: -9%; BAZ2B block: -38%; G9a inh: inconclusive; JMJD2A Tudor inh: inconclusive; PI5P4K alpha inh: -7

How did CCN(CC)c1ccc(NC(=O)CCS(=O)(=O)c2ccc(Br)cc2)c(C)c1 do in these assays?
HP1b chromo inh: 13µM*; BAZ2B block: 11µM*; G9a inh: 10µM*; JMJD2A Tudor inh: 11µM*; PI5P4K alpha inh: -9

What do the screens show for `COC(=O)c1c(-c2cccs2)csc1NC(=O)c1cccnc1`?
HP1b chromo inh: 102%; BAZ2B block: 31%; L3MBTL1 block: 19%; G9a inh: 8%[59 µM]; JMJD2A Tudor inh: 18%; PI5P4K alpha inh: -2

How did CSC1=NC2(CCN(C(=O)NC3CCCCC3)CC2)N=C1c1ccc(C(C)(C)C)cc1 do in these assays?
HP1b chromo inh: 30%; BAZ2B block: 4%[57.1 µM]; G9a inh: -11%[59 µM]; JMJD2A Tudor inh: -4%

Results for CCCCC(=O)NC1=C(C(=O)OC)SCC1 ?
HP1b chromo inh: -4%; BAZ2B block: inconclusive; L3MBTL1 block: -10%; G9a inh: 4.5µM*; JMJD2A Tudor inh: inconclusive; PI5P4K alpha inh: -5

What do the screens show for `Cc1cccc(NS(=O)(=O)c2ccc3c(c2)CCN3C(=O)C2CC2)c1C`?
HP1b chromo inh: 11%; G9a inh: -9%[59 µM]; JMJD2A Tudor inh: -21%

What do the screens show for `Cc1ccccc1CN1CCCN(CC(=O)Nc2c(C)cccc2C)S1(=O)=O`?
HP1b chromo inh: -3%; BAZ2B block: -2%; G9a inh: 29%[59 µM]; JMJD2A Tudor inh: -26%

How did O=C1OC(/C=C/c2ccc(Cl)cc2)=NC/1=C/c1ccco1 do in these assays?
HP1b chromo inh: 4%; BAZ2B block: -37%; L3MBTL1 block: -8%; G9a inh: -10%[59 µM]; JMJD2A Tudor inh: -30%; PI5P4K alpha inh: -21

How did COC(=O)c1c(NC(=O)CCCOc2ccccc2C)sc2c1CCC2 do in these assays?
HP1b chromo inh: 23%; BAZ2B block: -25%; G9a inh: -23%[59 µM]; JMJD2A Tudor inh: 15%

What do the screens show for `O=C(c1ccncc1)N(c1ccc2oc3c(c2c1)CCCC3)S(=O)(=O)c1ccc(F)cc1`?
HP1b chromo inh: 4%; BAZ2B block: inconclusive; L3MBTL1 block: -13%; G9a inh: 79µM*; JMJD2A Tudor inh: -24%; PI5P4K alpha inh: -5
